# Hit rate of the full screen: of about 400,000 compounds, about 13,000 (3.2%) were called active. Another 18% or so got no clear call; they are omitted. Calls follow the shape of the dose curve; as a rule, active = well fitted cell-killing curve with a large enough effect; inconclusive = small, poorly fitted or top-dose-only effect, or effect the other way; inactive = flat fitted curve, though single readings scatter. Many of the other results were omitted from the sample, so actives are more common in it than they were.
# Assay: qHTS assay for MDR1-selective chemotherapeutics: Primary screen using the drug-selected MDR subline cells KB-V1; also: nearly all actives have a fitted effect of over 60% in size
# Settings: KB-V1 MDR cells viability, CellTiter-Glo, 72 h; series mostly up to 46.1 µM; activity change, negative = cytotoxicity: at the top concentration
# Outline: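 qHTS viability screen in drug-selected KB-V1 MDR cells: 72 h compound treatment at 37 degrees C, ATP luminescence end point.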
# % is scaled to controls: 0 for no effect and ±100 for the full control effect; potency is read from the fitted curve at half-maximal effect.
Compound,"activity change, negative = cytotoxicity",Potency
COCCNCCOCCOc1cccc(OC)c1,7.45% (inactive),
OCCNc1ncnc2oc(-c3ccco3)c(-c3ccco3)c12,-18.6% (inactive),
Cc1ccc(N2CCN(C(=S)Nc3cc(C)ccn3)CC2)cc1,0% (inactive),
CC(C)CNC(=O)C1(C)CCCN1C(=O)CSc1ccccc1 (stereo not given),2.38% (inactive),
Cc1nn(-c2ccccc2)c(Cl)c1/C=N/NC(=O)c1nn(C)cc1[N+](=O)[O-],-21.2% (inactive),
CCCS(=O)(=O)NC(=O)C1(C)CCCN(C(=O)c2ccnc(Cl)c2)C1 (stereo not given),1.85% (inactive),
CC(=O)c1c(C)[nH]c(C(=O)COC(=O)c2cccc(S(=O)(=O)N(C)c3ccccc3)c2)c1C,,11.6 µM (active)
CCN(CCCNC(=O)c1cc(Nc2ccc(OC)cc2)nc2ccccc12)c1cccc(C)c1,26.8% (inactive),
COc1cccc(NCCC(=O)c2cccc([N+](=O)[O-])c2)c1,0% (inactive),
O=[N+]([O-])c1ccc(/C=C/c2ccc3cccnc3c2)cc1,-13.4% (inactive),
Cn1c(=O)c2c(n3c4ccccc4nc13)NC(=O)CC2c1cccc(Cl)c1 (stereo not given),1.02% (inactive),
COc1ccc(C(=O)NCC2CCCO2)cc1S(=O)(=O)NCc1ccc(Cl)cc1 (stereo not given),-13.3% (inactive),
CN(C)c1nc(N)nc(CSc2nnnn2-c2cccc3ccccc23)n1,,6.51 µM (active)
CCS(=O)(=O)N1CCCC(C(=O)NCc2ccc(C)cc2)C1 (stereo not given),9.47% (inactive),
Cc1ccc(C)c(N2CCN(C(=O)Cn3ncc4c(=O)oc5ccc(C)cc5c43)CC2)c1,6.55% (inactive),
CCc1nc2c(OCCOc3ccccc3)cccn2c1N(C)C(=O)c1cccs1,1.04% (inactive),
O=C(Cc1cccs1)Nc1cccc(-c2nc3ccccc3[nH]2)c1,,16.4 µM (active)
Cc1c(C(=O)N(C)C)sc2c1c(=O)n(-c1ccc(F)cc1)c(=O)n2CC(=O)N(C)c1ccccc1,7.18% (inactive),
CC1CCCCN1C(=O)CCS(=O)(=O)Cc1ccccc1 (stereo not given),27.6% (inactive),
CCN(CC)c1ccc(NC(=O)CN2CCN(CC(=O)Nc3ccc(Cl)cc3)CC2)cc1,-7.77% (inactive),
Cc1ccc(-c2noc(CSc3nnc(-c4ccncc4)n3-c3ccc(F)cc3)n2)cc1,,8.2 µM (active)
Cc1ccc(C)c2[nH]c(=O)c(CN(Cc3cccnc3)C(=S)NCc3ccco3)cc12,-4.35% (inactive),
COC(=O)c1ccc2nc(-c3ccc(Cl)cc3)c(Cc3cccc(F)c3)n2c1,13.5% (inactive),
COc1cccc(CNc2nc3cc(-c4csc5ccccc45)sc3c(=O)n2C)c1,1.56% (inactive),

Compound,"activity change, negative = cytotoxicity",Potency
Cc1ccc2nc(-c3ccccc3)c(CC3CCCCC3)n2c1,8.28% (inactive),
COc1cc(C(=O)OCCCN2CCOCC2)cc(OC)c1OC,-11.7% (inactive),
COCCNC(=O)CSc1nc(N)c(NC(=O)c2ccco2)c(=O)[nH]1,-3.82% (inactive),
COc1ccc2nc(-c3ccccn3)ccc2c1,-15.3% (inactive),
CCCN(Cc1cc2cccc(C)c2[nH]c1=O)S(C)(=O)=O,0% (inactive),
O=c1c(NCc2cccs2)nccn1-c1ccccc1,9.24% (inactive),
CCc1ccc2oc(-c3ccc(C)c(NC(=O)/C=C/c4ccco4)c3)nc2c1,22.1% (inactive),
COc1ccc(CCNS(=O)(=O)c2cc(-c3cc(C)no3)ccc2C)cc1OC,14.1% (inactive),
Cc1cc(OCCCC(=O)Nc2cc(S(=O)(=O)N3CCOCC3)ccc2N2CCOCC2)ccc1Cl,,13 µM (active)
O=C(COC(=O)/C=C/c1ccc(Cl)cc1)NC1CCS(=O)(=O)C1 (stereo not given),16.4% (inactive),
Cc1cc(C(=O)CSc2nc(N)cc(=O)[nH]2)c(C)n1-c1cccc(F)c1,,3.66 µM (active)
Cc1cccc(NC(=O)Nc2ccc(OCc3ccccc3)cc2)n1,-0.32% (inactive),
Cc1nc(C(F)(F)F)ccc1C(=O)N1CCC1(C)C(=O)NS(=O)(=O)c1ccccc1 (stereo not given),2.14% (inactive),
CCOc1ccccc1N1CCN(C(=O)c2ccc3[nH]c(C)c(C)c3c2)CC1,,6.51 µM (active)
CN(C)c1ccnc2sc3c(=O)n(Cc4ccccc4)cnc3c12,,8.2 µM (active)
CC1(C(=O)NS(=O)(=O)Cc2cccc(Cl)c2)CCN1C(=O)Cc1ccc(Cl)cc1Cl (stereo not given),3.11% (inactive),
CCc1nc2ccc(C(=O)NCc3ccc(OC)cc3)cn2c1N(CC)Cc1cccc(Br)c1,-14.4% (inactive),
Cc1nn(CC(=O)N/N=C/c2ccc(F)cc2)c(C)c1[N+](=O)[O-],18.1% (inactive),
O=C(Nc1nc(-c2ccc3c(c2)OCO3)cs1)c1ccncc1,,2.59 µM (active)
CC(C)(C)OC(=O)N1CCN(C(=O)c2[nH]c(C(F)(F)F)nc2-c2ccccc2)CC1,-14.6% (inactive),
O=C(NCC1CCCO1)c1ccc2ccccc2n1 (stereo not given),20.7% (inactive),
COc1cccc(CNC(=O)c2nnn(CC(=O)Nc3cc(Cl)ccc3C)c2N)c1,2.29% (inactive),
Cc1cc(Br)cn2c(Cc3ccsc3)c(-c3ccc(C#N)cc3)nc12,2.33% (inactive),
CCOc1ccc(NC(=O)C2CCN(S(=O)(=O)c3cc(-c4noc(C)n4)ccc3C)CC2)cc1,-3.59% (inactive),

Compound,"activity change, negative = cytotoxicity",Potency
CCCS(=O)(=O)NC(=O)C1(C)CCN(C(=O)c2sccc2C)C1 (stereo not given),2.03% (inactive),
Cn1nc(N)c2ncc(C(Cl)(Cl)Cl)nc21,16.9% (inactive),
O=C(Nc1ccccn1)C1CCN(S(=O)(=O)c2ccc3c(c2)OCCO3)CC1,-5.52% (inactive),
Cc1sc2ccccc2c1CNC[C@H]1O[C@@H](n2ccc(=O)[nH]c2=O)[C@H](O)[C@@H]1O,5.69% (inactive),
Cc1ccc(Oc2c(C(F)(F)F)oc3c(CN4CCCCC4)c(O)ccc3c2=O)cc1,-0.449% (inactive),
Cc1ccccc1NC(=O)C1CCN(C(=O)NC2CCCCC2)CC1,-21.8% (inactive),
COc1cccc(-c2ccc(SCC(=O)N3CCN(c4ccccc4)CC3)nn2)c1,,14.6 µM (active)
Cc1ccc(OCCCCN2CCCCC2)c(Br)c1,,16.4 µM (active)
O=[N+]([O-])c1cc(S(=O)(=O)N2CCCC2)ccc1NN=C1CCCC1,,16.4 µM (active)
Clc1cccc(Cc2c(-c3cccc(Cl)c3)nc3ccc(Cl)cn23)c1,12% (inactive),
COc1ccc(C(=O)NCc2nnc(SCCOc3ccccc3)n2C)cc1,-6.27% (inactive),
CC(C)(C)c1ccc(C(=O)NNC(=O)Cc2ccccc2)cc1,3.78% (inactive),
S=C(Nc1ccc(Br)cc1Cl)NC1CCN(Cc2ccccc2)CC1,,11.6 µM (active)
COc1ccccc1CCNC(=O)c1cnccn1,,16.4 µM (active)
COc1ccc2c(c1)CCCO[C@]21O[C@H](CCO)C[C@H](O)[C@H]1O,-6.9% (inactive),
Cc1cc(C)c2[nH]c(=O)c(CN(Cc3ccccc3)C(=S)NCCCN(C)C)cc2c1,20.3% (inactive),
COCCCn1c(=O)/c(=C/c2ccccc2OC(C)C)s/c1=C(\C#N)C(=O)Nc1ccc(C(=O)O)cc1,-5.04% (inactive),
COc1ccc(/C=C(/NC(=O)c2ccccc2)C(=O)Nc2cccc(C(=O)O)c2)cc1,9.03% (inactive),
COc1ccc(CNC(=O)CCCn2nc(C)c([N+](=O)[O-])c2C)cc1,,25.9 µM (active)
COc1cccc(CN(C)C(=O)CC[C@H]2O[C@@H](n3cnc4c(NC(=O)c5ccccc5)ncnc43)[C@H](O)[C@@H]2O)c1,1.92% (inactive),
COc1ccc(-c2nnc(SCC(=O)Nc3ccc(C(C)C)cc3)nc2-c2ccc(OC)c(OC)c2)cc1OC,10.8% (inactive),
COc1ccc(NC(=O)CCC(=O)N2CCN(S(=O)(=O)c3ccc(C)cc3)CC2)c(OC)c1,-3.16% (inactive),

# Source: PubChem BioAssay AID1347076 (National Center for Advancing Translational Sciences (NCATS), 2019)
